Source: PubChem BioAssay (National Center for Advancing Translational Sciences (NCATS))
Hits are enriched below; roughly 20% of the tested compounds scored in any of these assays.
Pf growth 96h: inhibits malaria parasite growth, 96 h; P. falciparum luciferase reporter growth, 96 h; Potency, µM (top dose mostly 28.7 µM), for inactives: top-dose activity change, negative = inhibition, usual class: inhibitors; 320,000 compounds, 6.9% hits; AID 504834; also: potency is read from the fitted curve at half-maximal effect; % is scaled to controls: 0 for no effect and ±100 for the full control effect
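96 h incubation, 37 C, 5% CO2, of luciferase-reporter P. falciparum-infected RBCs (2% hematocrit, 0.05% parasitemia final) with test compounds; endpoint luminescence.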
Cycloheximide cs: counter-screen hit for Shiga toxin inhibitors, cycloheximide. 300,000 compounds, 12% hits. cell reporter, cycloheximide protein synthesis inhibition counterscreen. AID 2314. max response, %; in the data active = max response mostly above about 13%, no sharp cut-off; inactive = mostly below about 14%; also: read at 38.3 µM for the half of the compounds with a filed dose; 0% is about no effect
HCMV inh: blocks human cytomegalovirus replication; HFF cells, HCMV-luciferase reporter, 72 h; active compounds read low; activity change, negative = inhibition, % at 57.5 µM; 410,000 compounds, 4.5% hits; AID 1259415; in the data active = activity change below about -60%; inconclusive = no clear call, values can overlap the other calls; inactive = above about -39%; also: % is scaled to controls: 0 for no effect and ±100 for the full control effect
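Inhibition of viral replication was scored as loss of reporter luminescence in HFFs infected with HCMV-luciferase (MOI 1 PFU/cell) for 72 h; compounds tested at 2 doses, normalized to buffer and Salinomycin controls.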
Pf growth 48h: inhibits P. falciparum growth in the first generation, 48 h; 310,000 compounds, 5.9% hits; Potency, µM (top dose mostly 28.7 µM), without a hit: top-dose activity change, negative = inhibition, actives largely listed as inhibitors; P. falciparum luciferase growth in erythrocytes, 48 h; also: potency is read from the fitted curve at half-maximal effect; % is scaled to controls: 0 for no effect and ±100 for the full control effect
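Luciferase-expressing parasites in RBCs, 2% Hct / 0.1% parasitemia final; RPMI 1640 + 0.5% Albumax; 37 C, 5% CO2, one generation; luminescence read-out, lower signal = inhibition.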
Shiga inhibitor: blocks Shiga toxin action in Vero cells. Vero cells, Shiga toxin protein synthesis inhibition reporter. inhibition, % at 38.7 µM. 290,000 compounds, 9.2% hits. AID 2315; in the data active = inhibition mostly above about 28%, no sharp cut-off; inactive = mostly below about 43%; also: 0% is about no effect
The depositor's hits bear a star; ? = inconclusive; / = no result shown. Unless noted, calls follow the shape of the dose curve; as a rule, active = well fitted inhibition curve with a large enough effect; inconclusive = small, poorly fitted or top-dose-only effect, or another doubt; inactive = no such curve, though single readings can be large or run the other way.

SMILES | Pf growth 96h | Cycloheximide cs | HCMV inh | Pf growth 48h | Shiga inhibitor
Cc1ccc(Sc2ncccc2C(=O)NCC(c2ccc(F)cc2)N2CCOCC2)c(C)c1 (configuration not stated) | ? | / | -33 | ? | /
COc1ccc(CCn2nnnc2C(CC(C)C)N2CCC(C(N)=O)CC2)cc1OC (configuration not stated) | 12µM* | -1 | -11 | 12% | -1
Cc1[nH]c2ccccc2c(=O)c1SC(F)(F)C(F)C(F)(F)F (configuration not stated) | 3.3µM* | -3 | 87 | 0.83µM* | 13
O=C(Nc1ccc(N2CCCC2)c(Cl)c1)c1ccc(Br)o1 | 4.7µM* | 41* | 21 | 4.7µM* | 40
Cc1ccc(CCNC(=O)c2ccc(CNS(=O)(=O)c3ccccc3)cc2)cc1 | / | / | 3 | / | /
CC1CCCN(c2ccc(F)cc2N)C1 (configuration not stated) | ? | -2 | -78* | ? | 12
O=C(CCc1ccccc1)Nc1ccc(NC(=O)c2ccco2)nc1 | / | 22* | 63 | / | 28
CC(C)(C)c1ccc(OCCCC(=O)Nc2nnc(C3CC3)s2)cc1 | / | / | 5 | / | /
COc1ccc(-c2ccc(CCC(=O)O)n2-c2ccccc2OC)cc1 | 2% | 8 | -28 | 24% | -8
CSc1ccc(-c2nnn(Cc3ccccn3)n2)cc1 | ? | 19* | 71 | 118% | 79*
COc1ccc(NC(=O)c2ccco2)cc1NC(=O)COc1ccc(Cl)cc1C | / | / | -13 | / | /
CC(C)(C)OC(=O)N[C@H](Cc1ccccc1)C(=O)N1CCC[C@@H]1C(=O)O | 31% | 3 | -80* | 5% | -9
O=C(Nc1ccc(OC(F)F)cc1)c1ncc(Cl)c(Cl)c1Cl | 6% | 14 | ? | 2% | 10
CCOc1ccccc1NC(=O)c1c(NC(=O)c2cccc(C)c2)sc2c1CCCC2 | / | / | -85* | / | /
O=C(CCc1c[nH]c2ccccc12)NCc1ccncc1 | 4% | -6 | -30 | 9% | -4
CCOC(=O)c1c(-c2ccc(Br)cc2)csc1NC(=O)c1ccc(F)cc1 | / | / | 8 | / | /
CC1(CN2CCC(n3c(=O)[nH]c4ccccc43)CC2)OCc2ccccc2-n2cccc21 (configuration not stated) | 13µM* | 4 | / | 15µM* | -12
CCOC(=O)N1CCN(Cc2nc3cc(NC(=O)CC(C)C)ccc3n2C(C)C)CC1 | / | / | -95* | / | /
O=C(NCC1CCN(C(=O)c2ccc([N+](=O)[O-])cc2)CC1)C(=O)Nc1ccccc1 | 15µM* | 18 | -4 | 3% | 5
COc1ccc(C(=O)NC(=S)NCc2ccco2)cc1OC | 7.4µM* | -1 | ? | 0% | -8
O=C(CSc1nc2ccccc2[nH]1)Nc1nc(-c2ccc(Br)cc2)cs1 | 0% | 10 | 23 | ? | 18
Cc1[nH]c2ccccc2c1N=Nc1ccccc1F | 5% | 24* | -5 | 14% | 53*
CCCCOc1ccc(C(=O)Nc2onc3c2CCCC3)cc1 | / | / | 99 | / | /
CCOc1ccc(NC(=O)CN(C)C(=O)c2cn(-c3ccccc3)nc2-c2cccs2)cc1OCC | ? | 2 | 85 | -3% | -4
O=C(NCc1cccnc1)c1cccc(S(=O)(=O)N2CCOCC2)c1 | 69% | -5 | -14 | -7% | -6
SMILES | Pf growth 96h | Cycloheximide cs | HCMV inh | Pf growth 48h | Shiga inhibitor
O=C(Nc1ccc(N2CCOCC2)cc1)c1ccc(Br)o1 | 9% | 28* | 81 | 127% | 79*
Cc1cccc(NC(=O)CNC(=O)c2cccc(-n3cccc3)c2)c1C | 26% | / | -26 | 5% | /
COc1cc(NC(=O)c2cc(-c3ccco3)on2)c(OC)cc1Cl | 25% | 5 | 27 | 7% | 12
O=c1[nH]c(-c2ccccc2)nnc1-c1ccccc1 | 87% | 18* | 31 | 80% | 25
COc1cccc(OC)c1C(=O)NC(=S)Nc1ccc2c(c1)C(=O)N(C)C2=O | ? | -2 | -15 | 1.7µM* | -6
Clc1nc(NCCc2ccccc2)c2cn[nH]c2n1 | / | / | -61* | / | /
Cc1cc(C)cc(CN2CCC(Oc3ccc(C(=O)N4CCCC4)cc3)CC2)c1 | -19% | -1 | 11 | 12µM* | -6
COc1ccc(CC(=O)NNC2=Nc3cccc4cccc2c34)cc1OC | 2% | -1 | 0 | 9% | -16
O=[N+]([O-])c1cccc(-c2cc(C(F)(F)F)n3nc(-c4ccccc4)cc3n2)c1 | 0% | 19 | 7 | ? | 14
COC(=O)c1sc2nc3c(cc2c1N)CCCC3 | -3% | 39* | -10 | 172% | 99*
Cn1c(=O)c2c(nc(SCCN3CCCCC3)n2Cc2ccc(Cl)cc2)n(C)c1=O | / | -3 | -95* | ? | 2
CC(CNC(=O)c1nnc(Cc2ccc(F)cc2)o1)c1ccccc1 (configuration not stated) | / | / | -14 | / | /
C[C@@H](C(=O)NCC1CC1)[C@@H]1C[C@@]1(C)[C@@H](NC(=O)OCc1ccccc1)c1ccccc1 | 4.1µM* | 3 | -9 | 4.1µM* | 16
CC(C)OC(=O)/C(=C/c1ccc(Br)cc1)NC(=O)c1ccco1 | 13µM* | 1 | -31 | 10% | 12
CC(C)c1ccc(Nc2c([N+](=O)[O-])c(=O)n(C)c3ccccc23)cc1 | ? | -2 | ? | ? | -14
C=C1CCC2C(C)(C)[C@H](O)CC[C@@]2(C)[C@@H]1COc1cc(=O)oc2ccccc12 (some centres not stated) | 15µM* | -5 | / | ? | -4
Cc1ccc(-c2nc(NC(=O)CSc3cc(C)c4ccccc4n3)ns2)cc1 | 15µM* | -3 | 7 | 30% | -9
CCOc1ccccc1NC(=S)Nn1cnnc1 | -28% | 5 | 13 | 2% | -25
c1ccc(-c2nc3c([nH]2)CCc2nonc2-3)cc1 | -9% | 31* | -11 | 50% | 78*
CN(C)c1cccc(C(=O)N(Cc2ccccc2)Cc2ccccc2)c1 | 10µM* | 1 | -18 | -12% | -3
O=C1c2ccc3c4c(ccc(c24)C(=O)N1c1ccc(O)cc1)C(=O)N(c1ccc(O)cc1)C3=O | 4.7µM* | -2 | -38 | -15% | -9
O=C(Nc1sc2c(c1C(=O)O)CCCCC2)c1ccccc1 | ? | 42* | 11 | -1% | 104*
O=C(COc1ccccc1)Nc1ccc(S(=O)(=O)NCc2ccco2)cc1 | ? | 1 | 9 | 11% | 19
CCNC(=O)Cc1ccc(S(=O)(=O)N2CCOCC2)s1 | -61% | / | -1 | ? | /
CCC(=O)N1c2ccc(S(=O)(=O)CCC(=O)NC3CCCC3)cc2CC1C (configuration not stated) | 65% | -3 | 8 | 19% | -13
CC1(C)CC(=O)c2c(Cc3ccccc3)n[nH]c2C1 | 3% | 8 | -29 | ? | -12
COc1ccc(CNC(=S)NC2CCCC2)cc1 | 17% | -3 | ? | -7% | 2
O=C(NN=Cc1ccc2c(c1)OCO2)c1ccc([N+](=O)[O-])cc1 | / | / | -2 | / | /
